BAZ2B inh: inhibitors of human BAZ2B bromodomain; Q9UIF8; AlphaScreen BAZ2B-H3K14Ac peptide displacement; Potency, µM (doses to about 114 µM), inactives show at the top dose activity change, negative = inhibition, actives largely listed as inhibitors; 360,000 tested, 4.4% active; note: % is set by controls: 0 for no effect and ±100 for the full control effect; nearly all actives have a fitted effect of over 60% in size
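BAZ2B 50 nM plus b-H3(5-23)K14Ac 50 nM, PBS pH 7.4/0.01% Tween-20, 30 min RT; compound added (max 110 uM), 30 min RT; streptavidin donor/Ni-chelate acceptor beads 10 ug/mL final, 20 min dark; AlphaScreen read.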
HP1b chromo inh: inhibitors of HP1-beta chromodomain binding to methylated histone tails | 390,000 tested, 0.56% active | P83916 | Potency, µM (titrated, usually from 114 µM), for inactives: at the highest dose activity change, negative = inhibition, most hits filed as inhibitors | AlphaScreen HP1-beta / biotin-H3K9me3 peptide binding; note: nearly all actives have a fitted effect of over 70% in size
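Compound inhibition of the preformed complex between 50 nM HP1-beta and 50 nM biotinylated H3K9me3 peptide was read by AlphaScreen. Buffer was PBS pH 7.4 with 0.01% Tween-20. Incubations ran 30 min at room temperature, with 10 ug/mL donor/acceptor beads.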
JMJD2A Tudor: blocks the human JMJD2A Tudor domain; O75164; AlphaScreen JMJD2A-Tudor / H3K4me3 peptide binding; Potency, µM (titrated, usually from 114 µM), for the others: at the highest dose activity change, negative = inhibition, hits mostly inhibitors; 390,000 tested, 4.4% active; AID 504339; note: % is set by controls: 0 for no effect and ±100 for the full control effect; nearly all actives have a fitted effect of over 50% in size
PLK1 PBD inh: inhibitors of human PLK1 polo-box domain binding; P53350; Plk1 PBD binding of FITC phosphopeptide, fluorescence polarization; Potency, µM, inactives show max response, negative = inhibition, hits mostly inhibitors; 360,000 tested, 2.8% active; note: series mostly up to about 57 µM; % is set by controls: 0 for no effect and ±100 for the full control effect; nearly all actives have a fitted effect of over 65% in size
Target sequence (P53350 whole entry, looked up, the tested form may be a part): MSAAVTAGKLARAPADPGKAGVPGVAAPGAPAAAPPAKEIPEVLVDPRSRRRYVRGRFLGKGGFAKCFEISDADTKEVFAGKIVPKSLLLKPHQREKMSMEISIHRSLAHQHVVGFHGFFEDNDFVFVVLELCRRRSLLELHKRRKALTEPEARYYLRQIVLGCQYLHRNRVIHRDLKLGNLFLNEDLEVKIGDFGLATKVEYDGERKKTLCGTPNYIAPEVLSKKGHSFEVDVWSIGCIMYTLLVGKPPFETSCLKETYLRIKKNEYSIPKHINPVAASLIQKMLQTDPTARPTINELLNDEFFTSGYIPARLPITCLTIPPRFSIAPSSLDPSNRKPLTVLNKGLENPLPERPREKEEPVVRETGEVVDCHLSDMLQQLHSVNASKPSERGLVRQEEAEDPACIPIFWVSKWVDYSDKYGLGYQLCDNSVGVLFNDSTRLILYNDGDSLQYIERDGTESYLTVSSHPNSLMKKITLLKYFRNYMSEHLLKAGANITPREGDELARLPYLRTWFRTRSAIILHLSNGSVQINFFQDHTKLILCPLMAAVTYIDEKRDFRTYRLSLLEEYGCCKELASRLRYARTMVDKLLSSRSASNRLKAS
G9a inh: blocks human histone lysine methyltransferase G9a; Q96KQ7; G9a H3K9 monomethylation, AlphaScreen, 2 h; Potency, µM (titrated, usually from 102 µM), for the others: at the top dose activity, negative = inhibition, most hits filed as inhibitors; 350,000 tested, 8.8% active; AID 504332; note: % is set by controls: 0 for no effect and ±100 for the full control effect; nearly all actives have a fitted effect of over 75% in size
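Chemiluminescent proximity detection of H3K9 monomethylation, read after 10 min bead incubation in the dark. Reaction: 20 nM G9a, 500 nM biotin-H3K9 peptide, 20 uM SAM cofactor, 2 h, room temperature, following 15 min enzyme-compound preincubation.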
VDR inhibitor: blocks the human vitamin D receptor; VDR-SRC2-3 peptide fluorescence polarization, 2 h; Potency, µM, without a hit: max response, negative = inhibition, most hits filed as inhibitors; P11473; 400,000 tested, 0.93% active; note: % is set by controls: 0 for no effect and ±100 for the full control effect
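Signal is fluorescence polarization, reporting how far test compounds block the interaction of VDR with the SRC2-3 coregulator peptide after a 2 h room-temperature incubation.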
The depositor's hits bear a star; ? = inconclusive; nt = no result shown; [ ] = another dose, or the depositor's remark. Most compounds without a hit are left out; they make up all but 11% or so of the library. Calls come from the whole dose curve; as a rule, active = well fitted curve in the direction sought with a large enough effect; inconclusive = small, poorly fitted or top-dose-only effect, or another doubt; inactive = no such curve, though single readings can be large; an effect the other way counts as inactive or inconclusive. Potency is the fitted concentration of half-maximal effect.

SMILES	BAZ2B inh	HP1b chromo inh	JMJD2A Tudor	PLK1 PBD inh	G9a inh	VDR inhibitor
CN1CCN(C(=O)c2ccc3c(=O)n(Cc4ccco4)c(=S)[nH]c3c2)CC1	-5%	17%	13µM*	-7%	45µM*	16%
Cc1cc(Cl)ccc1OCC(=O)OCC(=O)N(CC(C)C)c1c(N)n(Cc2ccccc2)c(=O)[nH]c1=O	-26%	19%	-13%	-4%	-10%	14%
COCCNC(=O)CNC(c1ccccc1)c1ccccc1	56µM*	nt	nt	nt	45µM*	nt
CCOc1ccccc1NC(=O)CSc1ccc2nc(-c3ccccc3)cn2n1	12%	35%[57 µM]	2%	nt	?	19%
C#CCOCCOCCOCCNc1nc(N2CCN(C(=O)CCCCCCCCCCNC(=O)Cn3cc(CCCCCN)nn3)CC2)nc(N2CCN(C(=O)CCCCCCCCCCNC(=O)Cn3cc(CCCCCN)nn3)CC2)n1	56µM*	?	56µM*	-8%	-13%[2.33 µM]	5%
CCC1(c2ccc(O)cc2)NC(=O)NC1=O (stereo not drawn)	nt	nt	nt	nt	nt	9%
O=c1/c(=C\c2cccn2-c2ccccc2)sc2nc3ccccc3n12	1%	22%	-5%	-3%	?	7%
CCn1c(SCC(=O)Nc2ccc3c(c2)OCO3)nc2c(c1=O)SC(C)C2 (stereo not drawn)	-28%	9%	-28%	-7%	-44%[59 µM]	-9%
Cc1onc(-c2ccccc2)c1C(=O)NC(=S)NNC(=O)c1ccccc1O	35µM*	-6%	79µM*	-18%	-4%[59 µM]	-2%
Cc1ccc(NC(=O)C(=O)NCCCN2CCCC2=O)cc1	-9%	20%	-7%	-8%	1%	-11%
CCCCCCn1c(SCC(=O)OC)nc2c1c(=O)[nH]c(=O)n2C	-1%	?	?	5.3µM*	1.6µM*	22µM*
COc1cccc(NC(=O)CN(CCc2ccccc2)S(=O)(=O)c2ccc(Cl)cc2)c1	?	-19%	28µM*	nt	14µM*	-4%
COc1ccc(/C=C(/NC(=O)c2ccccc2)C(=O)NC2CCS(=O)(=O)C2)cc1 (stereo not drawn)	7%	-10%	14µM*	15µM*	-8%[59 µM]	?
Cc1ccccc1Nc1c(-c2ccc(Cl)s2)nc2ccccn12	nt	12%	-13%	nt	nt	-9%
Cn1cc(Cl)c(C(=O)NC(=S)Nc2sc3c(c2C#N)CCCCC3)n1	-30%	-24%	-32%	12µM*	21%[59 µM]	?
O=[N+]([O-])c1ccc(S(=O)(=O)NCC2COc3ccccc3O2)cc1 (stereo not drawn)	?	-14%	-30%	-6%	16%[59 µM]	-3%
Cc1csc(SC(C)C(=O)Nc2ccc(Cl)cn2)n1 (stereo not drawn)	-5%	-1%	1%[11.4 µM]	27µM*	18%[59 µM]	-3%
O=C(CN(CCc1ccccc1)S(=O)(=O)c1ccc(Br)cc1)NCc1ccc(Cl)cc1	?	8%	14µM*	nt	?	4%
CCn1c(SCC(=O)Nc2ccccc2C(=O)OC)nnc1-c1ccoc1C	3%	3%	-16%	-9%	-2%	7%
O=S(=O)(c1ccc2c(c1)OCCO2)N1CCC(O)(c2ccc(Cl)cc2)CC1	2%	28%	-16%	-5%	6%[59 µM]	-2%
O=C(NC(=S)Nc1ccccc1)c1ccc(-c2ccccc2)cc1	7%	?	-15%	-10%	18%[59 µM]	-17%
C#CCOCCOCCOCCNc1nc(N2CCOCC2)nc(N2CCN(C(=O)[C@H](CCC(=O)O)n3cc(C(N)Cc4ccc(O)cc4)nn3)CC2)n1 (stereo partly drawn)	-30%	19%	89µM*	-11%	3%[12.7 µM]	-8%
N#C/C(=C\c1ccc(O)c(O)c1)C(=O)N1CCCC1	nt	36%	?	-3%	13µM*	-12%
CS(=O)(=O)N(CC(=O)N1CCN(c2ccccc2)CC1)C1CCCCC1	8%	-15%	50µM*	27µM*	14%[59 µM]	?
COc1ccc(CN(C(=O)c2ccccc2Br)C2CCS(=O)(=O)C2)cc1 (stereo not drawn)	11%	23%	-12%	-11%	?	7%
SMILES	BAZ2B inh	HP1b chromo inh	JMJD2A Tudor	PLK1 PBD inh	G9a inh	VDR inhibitor
O=C(NN=C1C2CC3CC1CC(Cl)(C3)C2)c1ccccn1	-16%	39%	-23%	-14%	-7%	-23%
CCNC(=S)N(CCc1c(C)[nH]c2ccc(C)cc12)Cc1cccnc1	?	?	?	-7%	11%[2.33 µM]	-6%
CCOc1ccc(NC(=O)CCN2C(=O)C3CCCCC3C2=O)cc1OCC (stereo not drawn)	-15%	11%	-21%	-1%	3%[0.501 µM]	-12%
CC(=O)Nc1ccc(SCC(=O)Nc2cc(C)on2)cc1	5%	46%	0%	24µM*	45µM*	-22%
COc1cc(NC(=O)CSc2nc(-c3ccco3)cc(C(F)(F)F)n2)cc(OC)c1OC	2%	44%	5%	nt	2%[59 µM]	2%
CC(=O)c1ccc(NC(=O)c2sc3nc(C)c(C)c(C)c3c2N)cc1	-1%	27%	-17%	0%	nt	7%
COc1cccc(CC2(CO)CCCN(Cc3[nH]c4ccc(C)cc4c3C)C2)c1 (stereo not drawn)	?	-19%	-22%[11.4 µM]	-16%	45µM*	-3%
COc1cccc(CN2CCN(CCc3ccccc3)C(CCO)C2)c1OC (stereo not drawn)	3%	31%	-2%	-3%	-3%[0.501 µM]	17%
O=C(COC(=O)CNC(=O)c1ccc(Cl)cc1Cl)NC(=O)NCc1ccccc1	2%	42%	0%	-2%	56µM*	-6%
Cc1ccc(NC(=S)Nn2cnnc2)cc1	?	-17%	?	11µM*	2.8µM*	-18%
O=C(Cc1cccs1)NC(Cc1c[nH]c2ccccc12)C(=O)O (stereo not drawn)	-18%	2%	22µM*	1%	56µM*	-11%
Nc1ccccc1Nc1cc(-c2ccccc2)nn1-c1cccc(Cl)c1	11µM*	45µM*	20µM*	-2%	?	-7%
COc1ccc(Cl)cc1NC(=O)CN(C)C(=O)c1cc2ccccc2cc1O	?	-9%	-36%	-7%	50µM*	-13%
CC(C)n1c(=S)[nH]c2c1c(=O)[nH]c(=O)n2C	?	10µM*	2µM*	-16%	?	?
CCCC(=O)Nc1ccc2c(c1)nc(CCN1CCCCC1)n2C	9%	1%	-14%	-6%	5%	-2%
Cc1cc(=O)oc(C)c1C(=O)Nc1ccc(N(C)C)cc1	-15%	52%	-21%	3%	?	-2%
COc1ccc2c(c1)c(C(O)CN1CCC(Cc3ccccc3)CC1)c(C)n2C (stereo not drawn)	35µM*	?	28µM*	-2%	?	16%
COc1ccc(C(CNCC(O)COc2c(C)ccc(C)c2C)N(C)C)cc1 (stereo not drawn)	56µM*	3%	22µM*	1%	-19%	-11%
COc1cc(OC)cc(-c2nnc(SCC(=O)Nc3cccc(C(=O)O)c3)s2)c1	-22%	23%	-9%	-7%	-34%	24%
CCC(CC)CC1CN2CCc3cc(OC)c(OC)cc3C2CC1(O)CC (stereo not drawn)	nt	nt	nt	-6%	nt	nt
CC(C)c1ccc(C(=O)Nc2ccc(N3CCOCC3)cc2)cc1	-10%	23%	-13%	-6%	50µM*	-4%
CCc1ccc(CNC(=O)c2ccc(CS(=O)(=O)Cc3ccccc3C)o2)cc1	5%	18%	-27%	nt	3%[59 µM]	-10%
CCOC(=O)c1sc(SC)nc1N	-12%	21%	-21%	-8%	-2%	-10%
COc1ccc2[nH]cc(CCNc3ccnc(-c4cccc(NS(C)(=O)=O)c4)n3)c2c1	nt	nt	nt	nt	nt	6%
O=C(/C=C/c1cccc([N+](=O)[O-])c1)c1ccc([N+](=O)[O-])o1	nt	42%	-22%	5.3µM*	nt	2.8µM*
Cc1cc(N2CCOCC2)ccc1/C=C1\NC(=O)N(Cc2ccccc2F)C1=O	-12%	5%	-28%	-1%	14%[59 µM]	-2%
CCN1/C(=C\C(C)=O)Sc2ccc(OC)cc21	-28%	12%	-23%	2%	5µM*	6%

Screens as filed in PubChem BioAssay.
